We go through 13 compounds from PubChem BioAssay (NCI).

Common to all, as to test: NCI-60 one-dose screen, 48 h (100 = growth as untreated, 0 = no growth, -100 = all killed)
The subject of one experiment is NCI-H23 lung. Conditions: 10 µM unless noted.
Another experiment concerns NCI-H226 lung. Conditions: 10 µM unless noted.
For a further experiment, the system named is NCI-H322M lung. Particulars: 10 µM unless noted.
The next experiment deals with HOP-62 NSCLC. Conditions: 10 µM unless noted.
The subject of a further experiment is NCI-H460 lung. Particulars: 10 µM unless noted.
The next experiment relates to HOP-92 NSCLC. Particulars: 10 µM.
Another experiment has as its system NCI-H522 lung. Conditions: 10 µM unless noted.
The subject of a further experiment is A549/ATCC NSCLC. Particulars: 10 µM unless noted.
The subject of another experiment is 786-0 renal. Particulars: 10 µM unless noted.
Another experiment deals with COLO 205 colon. Conditions: 10 µM unless noted.

Molecules are shown by their SMILES. This is part of a sample that, as a whole, favours compounds with a hit. Of some 83,000 tested, about 20% had one in any assay.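 Compound tested at a single concentration for 48 hours in 96-well plates; a percent growth value below 10 was scored as active.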 Unmarked numbers belong to inactive results. The source made the active and inactive calls.

Regarding `CCn1c(SCC(=O)Nc2cccc(C(=O)/C=C/c3ccc(C)cc3)c2)nc2ccccc2c1=O`, the growth in the experiment on NCI-H23 lung is 76.9%; in the experiment with NCI-H226 lung it was 73.4%; in the experiment with NCI-H322M lung, 86.7%; with HOP-62 NSCLC, 108%; with NCI-H460 lung, 98.2%; in the experiment on HOP-92 NSCLC, 77.7%. The growth in the experiment with NCI-H522 lung was 81.1%; with A549/ATCC NSCLC, 68%; with 786-0 renal, 93.6%; with COLO 205 colon, 122%.
As for `CS(=O)(=O)Nc1cc(-c2ccc3ncc(C#N)c(NCc4cccc(F)c4)c3c2)cnc1Cl`, the growth in the experiment on NCI-H23 lung is -1.85% (active); in the experiment with NCI-H226 lung it was 9.2% (active); with NCI-H322M lung it was 12.5%; in the experiment with HOP-62 NSCLC it was -6.39% (active); in the experiment on NCI-H460 lung it was 5.88% (active); in the experiment on HOP-92 NSCLC it was -15.7% (active). Further, the growth is 10.7% in the experiment on NCI-H522 lung, 7.5% (active) in the experiment on A549/ATCC NSCLC, 10.8% in the experiment with 786-0 renal and -45.9% (active) in the experiment on COLO 205 colon.
For the compound `COc1cc(-c2nc(-c3ccccc3)[nH]c2-c2ccnc(NCCCNS(=O)(=O)c3cccc(F)c3)n2)ccc1Cl`, the growth in the experiment on NCI-H23 lung was 53.4%; in the experiment with NCI-H226 lung, 42.1%; in the experiment with NCI-H322M lung it was 87.1%; in the experiment on HOP-62 NSCLC it was 54%; with NCI-H460 lung, 28.7%; in the experiment on HOP-92 NSCLC, 65.1%. Besides, the growth is 32.6% in the experiment on NCI-H522 lung, 38% in the experiment on A549/ATCC NSCLC, 54.9% in the experiment with 786-0 renal and 9.39% (active) in the experiment with COLO 205 colon.
With `COc1cc(OC)c(/C=C/S(=O)(=O)Cc2ccc(OC)c(NC(=O)CCC(=O)NO)c2)c(OC)c1`, the growth with NCI-H23 lung is 16.6%; with NCI-H226 lung it was 27.2%; in the experiment with NCI-H322M lung, 47.8%; in the experiment on HOP-62 NSCLC it was 25.3%; with NCI-H460 lung it was 6.85% (active); with HOP-92 NSCLC it was 63.5%. Moreover, the growth with NCI-H522 lung was -6.54% (active); with A549/ATCC NSCLC, 24.6%; with 786-0 renal, 28.5%; with COLO 205 colon, -53.6% (active).
For `COC(=O)C[Se]C(=O)Cc1c(C)n(C(=O)c2ccc(Cl)cc2)c2ccc(OC)cc12`, the growth in the experiment with NCI-H23 lung is 11.5%; in the experiment with NCI-H226 lung, 52.8%; in the experiment on NCI-H322M lung it was 44.7%; in the experiment with HOP-62 NSCLC it was 25.4%; with NCI-H460 lung it was 16.3%; in the experiment with HOP-92 NSCLC, 53.2%. Also, the growth is 44.8% in the experiment with NCI-H522 lung, 18.7% with A549/ATCC NSCLC, 83.3% in the experiment on 786-0 renal and 49.5% in the experiment on COLO 205 colon.
Turning to `Cc1nc(-c2ccccc2O)ccc1C(=O)N=Nc1c(O)[nH]c2ccc(Br)cc12`, the growth with NCI-H23 lung was 96.2%; in the experiment with NCI-H226 lung, 81.4%; with NCI-H322M lung it was 99.5%; in the experiment on HOP-62 NSCLC, 84.3%; in the experiment with NCI-H460 lung, 99.8%; in the experiment on HOP-92 NSCLC, 62.1%. In addition, the growth with NCI-H522 lung is 97%; in the experiment with A549/ATCC NSCLC, 103%; in the experiment on 786-0 renal it was 102%; in the experiment on COLO 205 colon, 105%.
On to `C=CCn1c(SCC(=O)Nc2ccc(C(=O)/C=C/c3ccc(Cl)cc3)cc2)nnc1-c1c[nH]c2ccccc12`, for which the growth is 77.8% in the experiment on NCI-H23 lung; 68% in the experiment on NCI-H226 lung; 88% in the experiment with NCI-H322M lung; 88.8% in the experiment on HOP-62 NSCLC; 95.1% with NCI-H460 lung; 79.9% with HOP-92 NSCLC. Further, the growth with NCI-H522 lung is 73.4%; in the experiment with A549/ATCC NSCLC, 64.8%; in the experiment with 786-0 renal, 106%; in the experiment on COLO 205 colon it was 107%.
Take `CCN(CC)c1cn(-c2ccc(S(N)(=O)=O)cc2)nn1`: the growth with NCI-H23 lung is 109%; in the experiment on NCI-H226 lung, 109%; in the experiment with NCI-H322M lung, 110%; in the experiment with HOP-62 NSCLC, 112%; in the experiment with NCI-H460 lung it was 106%; with HOP-92 NSCLC, 99%. The growth is 92.9% in the experiment with NCI-H522 lung, 105% in the experiment on A549/ATCC NSCLC, 106% in the experiment with 786-0 renal and 109% in the experiment with COLO 205 colon.
Consider `COc1ccc([C@H]2c3[nH]c4ccccc4c3C[C@H]3C(=O)N(C4CCN(Cc5c(Cl)cccc5Cl)CC4)CC(=O)N23)c(OC)c1`, for which the growth is 98% in the experiment on NCI-H23 lung; 92.9% in the experiment with NCI-H226 lung; 94.5% with NCI-H322M lung; 93.2% in the experiment on HOP-62 NSCLC; 99.1% in the experiment on NCI-H460 lung; 79.4% with HOP-92 NSCLC. The growth in the experiment on NCI-H522 lung was 87.2%; with A549/ATCC NSCLC, 91.1%; with 786-0 renal, 101%; in the experiment with COLO 205 colon it was 109%.
Consider `CNC(=O)c1cc(N2CCc3cc(NC(=O)Nc4ccc(Cl)c(C(F)(F)F)c4)ccc32)ccn1`, for which the growth in the experiment with NCI-H23 lung was 56.1%; in the experiment on NCI-H226 lung it was 77.2%; in the experiment with NCI-H322M lung, 87.1%; with HOP-62 NSCLC, 85.1%; in the experiment on NCI-H460 lung, 38%; in the experiment with HOP-92 NSCLC it was 68%. Besides, the growth is 50% with NCI-H522 lung, 49.2% in the experiment with A549/ATCC NSCLC, 49.7% in the experiment on 786-0 renal and 58% in the experiment on COLO 205 colon.
Consider `CNC(=O)c1c(NC(=O)c2ccccc2C(F)(F)F)sc2c1CCC(=O)C2`, for which the growth in the experiment with NCI-H23 lung was 13.9%; in the experiment on NCI-H226 lung, 64.2%; with NCI-H322M lung it was 105%; in the experiment with HOP-62 NSCLC, 98.6%; in the experiment with NCI-H460 lung it was 57.4%; in the experiment with HOP-92 NSCLC, 1.45% (active). For the same compound, the growth is 3.39% (active) in the experiment on NCI-H522 lung, 70.9% with A549/ATCC NSCLC, 39.6% in the experiment on 786-0 renal and 16.2% in the experiment on COLO 205 colon.
Consider `NC(N)=Nc1ccc(Oc2cccc(NC(N)=Nc3ccc(Br)cc3)c2)cn1`, for which the growth with NCI-H23 lung was 61.1%; with NCI-H226 lung, 81.3%; in the experiment with NCI-H322M lung, 65.1%; with HOP-62 NSCLC, 65.6%; in the experiment with NCI-H460 lung, 46.7%; with HOP-92 NSCLC, 29%. For the same compound, the growth with NCI-H522 lung is 46.9%; with A549/ATCC NSCLC, 53.5%; in the experiment on 786-0 renal it was 68.7%; with COLO 205 colon, 16.5%.
In the case of `CCCCCc1ccc(S(=O)(=O)Nc2cccc(-c3csc(NC(=O)CN4CCN(CCO)CC4)n3)c2)cc1`, the growth in the experiment with NCI-H23 lung is 84.7%; in the experiment on NCI-H226 lung, 92.3%; in the experiment with NCI-H322M lung it was 98.6%; in the experiment with HOP-62 NSCLC, 92.9%; in the experiment on NCI-H460 lung, 44.4%; in the experiment on HOP-92 NSCLC it was 59.5%. The growth in the experiment with NCI-H522 lung was 89.1%; in the experiment with A549/ATCC NSCLC it was 78.9%; in the experiment with 786-0 renal, 71.1%; with COLO 205 colon, 59.2%.
